# BAZ2B block – blocks human BAZ2B | AlphaScreen BAZ2B-H3K14Ac peptide displacement | Q9UIF8 | Potency, µM (highest dose often 114 µM), without a hit: at the highest dose activity change, negative = inhibition, usual class: inhibitors | AID 504333 | 360,000 compounds, 4.4% hits; note: % is set by controls: 0 for no effect and ±100 for the full control effect; nearly all actives have a fitted effect of over 60% in size
#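 BAZ2B 50 nM plus b-H3(5-23)K14Ac 50 nM, PBS pH 7.4/0.01% Tween-20, 30 min RT; compound added (max 110 uM), 30 min RT; streptavidin donor/Ni-chelate acceptor beads 10 ug/mL final, 20 min dark; AlphaScreen read.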
# G9a block – G9a (human) methyltransferase inhibition; Q96KQ7; G9a H3K9 monomethylation, AlphaScreen, 2 h; Potency, µM (highest dose often 102 µM), for inactives: top-dose activity, negative = inhibition, most hits filed as inhibitors; 350,000 compounds, 8.8% hits; note: % is set by controls: 0 for no effect and ±100 for the full control effect; nearly all actives have a fitted effect of over 75% in size
# Target sequence (Q96KQ7 913-1193 limits assumed): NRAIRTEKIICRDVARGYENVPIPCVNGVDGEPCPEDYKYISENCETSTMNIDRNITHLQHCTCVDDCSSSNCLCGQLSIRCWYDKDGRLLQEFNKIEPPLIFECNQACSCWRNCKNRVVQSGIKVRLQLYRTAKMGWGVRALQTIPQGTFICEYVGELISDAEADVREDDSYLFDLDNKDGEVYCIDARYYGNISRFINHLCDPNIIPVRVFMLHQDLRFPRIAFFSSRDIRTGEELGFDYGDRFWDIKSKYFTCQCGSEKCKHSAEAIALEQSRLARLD
#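 Enzyme 20 nM + cpd, 15 min RT; add b-H3K9 pep 500 nM / SAM 20 uM; 2 h RT; anti-H3K9me1 Ab 0.5 ug/mL + SA donor / anti-rabbit acceptor beads 20 ug/mL each, 10 min; AlphaScreen read.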
# L3MBTL1 inh – blocks human L3MBTL1. AlphaScreen L3MBTL1–H3K9me1 peptide binding. 230,000 compounds, 0.66% hits. Potency, µM (doses to about 57.1 µM), inactives show at the top dose activity, negative = inhibition, usual class: inhibitors. AID 485360; note: % is set by controls: 0 for no effect and ±100 for the full control effect; nearly all actives have a fitted effect of over 60% in size
#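 AlphaScreen proximity signal between nickel-chelate acceptor and streptavidin donor beads (final 10 ug/mL) reports binding of 50 nM L3MBTL1 to 75 nM biotin-H3 K9me1 peptide; complex incubated with compounds 30 min at room temperature; cefsulodin titration as control.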
# JMJD2A Tudor inh – inhibitors of human JMJD2A Tudor domain; AlphaScreen JMJD2A-Tudor / H3K4me3 peptide binding; Potency, µM (highest dose often 114 µM), without a hit: at the top dose activity change, negative = inhibition, usual class: inhibitors; 390,000 compounds, 4.4% hits; AID 504339; note: % is set by controls: 0 for no effect and ±100 for the full control effect; nearly all actives have a fitted effect of over 50% in size
# HP1b chromo inh – inhibitors of HP1-beta chromodomain binding to methylated histone tails; Potency, µM (top dose mostly 114 µM), for inactives: top-dose activity change, negative = inhibition, actives largely listed as inhibitors; P83916; AID 540317; 390,000 compounds, 0.56% hits; AlphaScreen HP1-beta / biotin-H3K9me3 peptide binding; note: nearly all actives have a fitted effect of over 70% in size
# Target sequence (P83916 whole entry, looked up): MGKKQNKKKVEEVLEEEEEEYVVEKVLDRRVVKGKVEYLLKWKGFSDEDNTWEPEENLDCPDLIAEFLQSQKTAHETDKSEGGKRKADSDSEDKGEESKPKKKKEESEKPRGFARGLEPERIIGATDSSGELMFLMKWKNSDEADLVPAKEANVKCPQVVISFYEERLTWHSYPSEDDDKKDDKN
#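 HP1-beta protein (50 nM final) preincubated 30 min at room temperature with biotinylated H3(1-18)K9me3 peptide (50 nM) in PBS pH 7.4, 0.01% Tween-20, then compound added for 30 min. AlphaScreen streptavidin donor/nickel chelate acceptor beads (10 ug/mL final), 30 min dark, luminescence read.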
# Starred values were filed as active, the others as inactive; ? = inconclusive; . = no result shown; [ ] = dose if it differs, or a comment. In the library only some 11% were active in any assay of this set; here they are far more common. Calls come from the whole dose curve; as a rule, active = well fitted inhibition curve with a large enough effect; inconclusive = small, poorly fitted or top-dose-only effect; inactive = no such curve, though single readings can be large or run the other way. Potency is the fitted concentration of half-maximal effect.
SMILES,BAZ2B block,G9a block,L3MBTL1 inh,JMJD2A Tudor inh,HP1b chromo inh
CCCn1nc(C(=O)Oc2ccc3c(C)cc(=O)oc3c2)c2ccccc2c1=O,-3%,14µM*,6%,-10%,32%
Cc1cccc(COCC(Cc2ccccc2)N2CCN(C(=O)c3ccc(Cl)c(Cl)c3)CCC2=O)c1 (stereo unspecified),-8%,-21%,-2%,-30%,22%
CCOC(=O)C1=C(COC(=O)Cc2ccccc2)NC(=O)NC1C (stereo unspecified),-12%,-7%,.,-12%,13%
O=C1CCC(=O)N1CO,.,-21%[12.7 µM],.,.,.
CCc1nn2c(=O)cc(COC(=O)c3cccs3)nc2s1,-13%,4%[59 µM],.,-12%,61%
NCC1OC(OC2C(N)CC(N)[C@@H](O)[C@@H]2OC2O[C@H](CO)[C@@H](O[C@@H]3OC(CN)C(O)C(O)C3N)C2O)C(N)C(O)C1O (stereo partly specified),.,-26%[2.33 µM],.,.,.
Cc1cccnc1NC(=S)NC(=O)c1cccs1,-28%,?,0%,22µM*,-13%
CCCCN1C(=O)NC2NC(=O)NC21 (stereo unspecified),20µM*,25µM*,-15%,?,-51%
Cc1c(Cl)cccc1NC(=O)CSc1ccc(-c2ccccn2)nn1,5%,-6%[59 µM],.,?,70%
O=C(Cn1ncc2c([nH]c3ccccc32)c1=O)Nc1cccc(C(F)(F)F)c1,6%,-4%[59 µM],.,-11%,40%
Cc1ccc(OCc2nc(-c3ccc(C(=O)N4CCN(c5ccccc5F)CC4)cc3)oc2C)cc1,?,?,.,-24%,-10%
Cc1ccc(C(=O)/C=C/c2ccccc2[N+](=O)[O-])cc1,?,?,-23%,?,?
O=C(CNCc1ccccn1)Nc1cc(C(F)(F)F)ccc1N1CCOCC1,45µM*,0%,-8%,45µM*,16%
COc1ccccc1NC(=O)c1ccc(NC(=O)CSc2nncn2C)cc1,0%,11µM*,-7%,-11%,45%
CCS(=O)(=O)n1nc(-c2ccc(Cl)cc2)nc1SCc1ccccc1,36%,7.1µM*,14%,40µM*,71%
CCOc1ccc(NS(=O)(=O)c2cc(C(=O)N(CC)CC(=O)NCc3cccs3)ccc2C)cc1,-2%,-32%,10%,-19%,-1%
Cc1csc(NC(=O)/C=C/c2ccc(C)o2)n1,-39%,?,-3%,-2%,25%
CC(C)(C)c1csc(NC(=O)Cc2cccs2)n1,50µM*,50µM*,-18%,-11%,20%
CCc1ccccc1NC(=O)CSC1=C(C#N)C(c2ccc(O)c(OC)c2)C2=C(CCCC2=O)N1 (stereo unspecified),-34%,8.9µM*,23%[11.4 µM],-18%[11.4 µM],-27%
O=C(O)C(Cc1c[nH]c2ccccc12)N1C(=O)C2C3c4ccccc4C(c4ccccc43)[C@@H]2C1=O (stereo partly specified),-27%,50µM*,-7%,-21%,10%
COc1ccc(/C=C/C(=O)Oc2ccc(/C=N/NC(=O)COc3c(C)cccc3C)cc2)cc1,-2%,4%[59 µM],-5%,.,.
Cc1oc(-c2ccc(C(=O)NCc3ccc(Cl)cc3)cc2)nc1CS(=O)(=O)c1ccccc1,-24%,?,.,-26%,11%
CC(=O)c1cccc(NC(=S)NNC(=O)c2ccc(C)c([N+](=O)[O-])c2)c1,-6%,20µM*,4%,?,-14%
O=C(c1cc(-c2ccc(O)cc2)on1)N1CCN(c2ccccc2)CC1,?,-4%[59 µM],.,56µM*,-22%
COc1ccccc1-c1sc2cc3c(cc2c1-c1ccc2c(c1)OCO2)OCO3,79µM*,8%[0.501 µM],0%,-35%,38%
SMILES,BAZ2B block,G9a block,L3MBTL1 inh,JMJD2A Tudor inh,HP1b chromo inh
COc1ccc(N2CCN(C(=O)CCCC(=O)c3ccccc3)CC2)cc1,?,-14%,-5%,-22%,17%
COC(=O)c1[nH]c2cccc(OC)c2c1NC(=O)CCN1CCN(c2cccc(Cl)c2)CC1,-39%,50µM*,-3%,.,.
CCCCSCCCNC(=O)c1cn(CC)c2ccc(S(=O)(=O)N(C)C3CCCCC3)cc2c1=O,.,-50%[59 µM],.,-30%,13%
Cc1ccccc1OCc1n[nH]c(=S)n1Cc1ccccc1,-22%,8.9µM*,-13%,-30%,-8%
CCOc1ccccc1N(C)C(=O)C1CCCN(c2ncnc3onc(-c4ccc(F)cc4)c23)C1 (stereo unspecified),12%[57.1 µM],-36%[59 µM],.,-15%,21%
CC1=NN(c2ccc(C)cc2)C(=O)/C1=C\C=C\c1ccccc1,2.5µM*,4.5µM*,?,4.5µM*,5.6µM*
Cc1cc2cc(CN(Cc3ccco3)C(=O)NCc3ccccc3)c(=O)[nH]c2cc1C,?,50µM*,-10%,-21%,2%
CCOc1ccc(-n2c(=O)c3c(C)c(C)sc3n(Cc3c(F)cccc3Cl)c2=O)cc1,1%,9%[59 µM],.,-5%,26%
COc1ccc(NC(=S)N2c3ccccc3CC2C)cc1OC (stereo unspecified),-37%,50µM*,?,-28%,-5%
COc1ccc(C)cc1NC(=O)CSc1nnc(-c2ccccn2)n1Cc1ccco1,?,-19%[59 µM],-17%,?,8%
C/C=C/c1ccc(OCCOc2ccc(C=O)cc2)c(OC)c1,10%,57%[59 µM],16%,14%,58%
O=C(COC(=O)CCC(=O)c1ccc(Cl)cc1)NCc1ccco1,.,50µM*,-90%,?,-14%
CN(CC(=O)Nc1ccc(F)cc1F)S(=O)(=O)c1ccc(C(=O)N2CCOCC2)s1,-2%,9%[59 µM],.,-11%,-2%
CC(C)CCNC(=O)Nc1ccc2c(c1)N(Cc1ccccc1)C(=O)c1ccccc1S2,-9%,7%[59 µM],.,-17%,13%
CN(C)CCN(C(=O)c1ccc2c(c1)OCCO2)c1nc2ccc(Cl)cc2s1,.,?,.,?,-15%
CCOc1ccccc1C(=O)Oc1c(Sc2ccccc2)c(C)nn1C(C)(C)C,8%,-1%[59 µM],.,-2%,57%
CCOc1ccccc1CNC(=O)c1ccc(NC(=O)C2=C(C)OCCS2)cc1,?,32µM*,.,-34%,29%
Cc1cc(S(=O)(=O)N2CCN(c3ccccc3F)CC2)ccc1-n1cnnn1,?,50µM*,.,-13%,27%
S=c1[nH]nc(CCCc2n[nH]c(=S)o2)o1,-29%,.,.,2.8µM*,?
O=C(O)c1ccc(Sc2nnc(-c3cccc(Br)c3)o2)c([N+](=O)[O-])c1,-38%,50µM*,.,-2%,10%
CC1CN(C(=S)NC(=O)c2cccc([N+](=O)[O-])c2)CC(C)O1 (stereo unspecified),-26%,14µM*,0%,?,21%
COc1nccnc1NS(=O)(=O)c1ccc(NCc2cc(Br)ccc2O)cc1,?,45µM*,.,-36%,?
COc1ccc(OC)c(NC(=O)CS(=O)(=O)c2cn(CC(=O)N3CCOCC3)c3ccccc23)c1,-1%,-50%,.,-5%,-1%
O=C(Cc1nc2ccccc2[nH]1)c1ccc(Br)cc1,-27%,45µM*,0%,-29%,19%
CCN(CC)c1ccc(/C=N/N2CCN(Cc3cccc4ccccc34)CC2)c(O)c1,?,3%[2.33 µM],-8%,7.1µM*,?

# Screens: PubChem BioAssay, National Center for Advancing Translational Sciences (NCATS)
